Measurements from PubChem BioAssay.
Calls of active or inactive are those of the source. The rule behind the calls is not given here.

Experiment: inhibition of Brca1/Bard1 split-luciferase complementation, confirmation, counter-screen for Mdm2/MdmX interaction inhibitor project, luminescence, single concentration (AID 504668)
Conditions: Brca1/Bard1 bimolecular luciferase complementation counterscreen, at 8 µM, active compounds read high
With `CC(C)c1nc(NCCO)c(C#N)c2c1CCCC2` the inhibition was 35% (active).
With `COc1ccc2[nH]c3c(c2c1)CCNC3=O` the inhibition was 34.4% (active).
For `Cc1nc2sc(C(N)=O)c(N)c2c(C)c1CC(=O)c1ccccc1`, the inhibition was 31.4% (active).
In the case of `O=C(Nc1nc2ccc(F)cc2s1)C1CCN(S(=O)(=O)c2cc([N+](=O)[O-])ccc2Cl)CC1`, the inhibition is reported as 25.5% (active).
In the case of `Cc1[nH]nc2ncc(C(=O)c3ccccc3O)cc12`, the inhibition is reported as 30.4% (active).
With `COc1ccc(-c2cn[nH]c2-c2ccc(O)cc2O)cc1` the inhibition was 25.3% (active).
For `COc1ccc2cc(C(N)=O)c(=Nc3ccc(C)cc3)oc2c1`, the inhibition was 35.2% (active).
For `COc1cccc(-c2nnc3sc(C4CCCCC4)nn23)c1`, the inhibition was 25% (active).
With `COc1ccc(-c2cn[nH]c2-c2ccc(OC)cc2O)cc1` the inhibition was 32.5% (active).
For `FC(F)(F)c1nnc2c(Sc3ccc(Cl)cc3)nc3ccccc3n12`, the inhibition was 31.6% (active).
For `c1cc2[nH]snc2c2nc(C3CC3)nc12`, the inhibition was 26.4% (active).
In the case of `COc1ccc2[nH]c3c(c2c1)CC(C)NC3=O` (stereo not given), the inhibition is reported as 33.6% (active).
In the case of `CC(=O)c1cccc(NC(=O)Nc2cccnc2)c1`, the inhibition is reported as 27.6% (active).
With `O=[N+]([O-])c1ccc2ncnc(N3CCN(Cc4ccc5c(c4)OCO5)CC3)c2c1` the inhibition was 24.3% (active).
In the case of `Cn1c(Oc2ccc(Cl)cc2)c(C=O)c2ccccc21`, the inhibition is reported as 34.4% (active).
With `CCN(CC)S(=O)(=O)c1ccc(NC(=O)Nc2cccc(C(F)(F)F)c2)cc1` the inhibition was 35.2% (active).
In the case of `OCCCNc1ncnc2scc(-c3ccc(Cl)cc3)c12`, the inhibition is reported as 33.2% (active).
With `Cn1nnnc1Sc1ncnc2scc(-c3ccc[nH]3)c12` the inhibition was 29.2% (active).
For `Cc1c(C=O)c(C=O)c(C)n1Cc1ccccc1`, the inhibition was 30.8% (active).
In the case of `Clc1cncc(Cl)c1N/N=C/c1ccncc1`, the inhibition is reported as 27.6% (active).
For `CCN1CCN(Cc2ccc(NC(=O)c3ccc(C)c(NC(=O)C(=O)c4c[nH]c5ccccc45)c3)cc2C(F)(F)F)CC1`, the inhibition was 30.8% (active).
In the case of `CCn1c(Oc2ccccc2F)nc2c1c(=O)n(C)c(=O)n2C`, the inhibition is reported as 23.1% (active).
For `COc1cccc(NC(=O)Nc2nnc(CC(=O)NCc3ccccc3)s2)c1`, the inhibition was 35.1% (active).
In the case of `CCOc1ccc(-n2c(C)c(C(C)=O)c3cc(O)ccc32)cc1`, the inhibition is reported as 31.2% (active).
With `CC(C)Nc1ncnc2ccc(Br)cc12` the inhibition was 24.8% (active).
In the case of `Cc1[nH]nc2nc(SCC(=O)NCCC3=CCCCC3)n(-c3ccc(Br)cc3)c(=N)c12`, the inhibition is reported as 31.1% (active).
In the case of `Cc1cc(N2CCOCC2)c2c(N)c(Br)cc(C)c2n1`, the inhibition is reported as 35.4% (active).
With `Clc1cccc(Nc2ncnc3ccc(Br)cc23)c1` the inhibition was 35.6% (active).
With `Cc1cccc(CNc2ncnc3ccc(-c4ccoc4)cc23)c1` the inhibition was 23.8% (active).
In the case of `Cn1c(=O)c2c(nc(Oc3ccc4ccccc4c3)n2C)n(C)c1=O`, the inhibition is reported as 33.6% (active).
With `O=C(Nc1cccc2[nH]ncc12)c1ccc(F)cc1` the inhibition was 25% (active).
For `CN1CCN(c2ncnc3scc(-c4ccccc4Cl)c23)CC1`, the inhibition was 28.7% (active).
For `COc1ccc(Cc2nnc(SCc3ccc([N+](=O)[O-])cc3)o2)cc1`, the inhibition was 28.9% (active).
With `NC(=O)N/N=C/c1c(Sc2nnnn2-c2ccccc2)nc2ccccn2c1=O` the inhibition was 23.4% (active).
In the case of `CCc1c(C)nc2ccc(Br)cc2c1SCCC#N`, the inhibition is reported as 23.1% (active).
With `COc1ccc(-c2cc(=O)oc3c(C)c(OC(=O)c4cccs4)ccc23)cc1` the inhibition was 32.9% (active).
With `Cc1ccc2nc(C(F)(F)F)c(C#N)c(N)c2c1` the inhibition was 25.7% (active).
For `C=C(C)COc1ccc(-c2[nH]ncc2-c2ccc(OC)cc2)c(O)c1`, the inhibition was 28.9% (active).
In the case of `CC(C)CN=C(NS(=O)(=O)c1ccccc1)C(Cl)(Cl)Cl`, the inhibition is reported as 35.9% (active).
For `Oc1ccc(CCNc2ncnc3ccc(Cl)cc23)cc1`, the inhibition was 28.6% (active).
